Shown are actives, neighbours in structure and some others; about 9.3% of the full set was active somewhere.
FLuc modulator: inhibits or activates purified firefly luciferase, miR-21 counter-screen. P08659. purified FLuc, Km substrates, luminescence inhibition. Potency, µM (top dose mostly 57.5 µM), inactives show top-dose activity change, negative = inhibition, most hits filed as inhibitors. actives 6.9% (n = 360,000). AID 588342;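 note: plate controls were vehicle for no effect and reference inhibitor for full effect; nearly all actives have a fitted effect of over 55% in size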
Target sequence (P08659 whole entry, looked up): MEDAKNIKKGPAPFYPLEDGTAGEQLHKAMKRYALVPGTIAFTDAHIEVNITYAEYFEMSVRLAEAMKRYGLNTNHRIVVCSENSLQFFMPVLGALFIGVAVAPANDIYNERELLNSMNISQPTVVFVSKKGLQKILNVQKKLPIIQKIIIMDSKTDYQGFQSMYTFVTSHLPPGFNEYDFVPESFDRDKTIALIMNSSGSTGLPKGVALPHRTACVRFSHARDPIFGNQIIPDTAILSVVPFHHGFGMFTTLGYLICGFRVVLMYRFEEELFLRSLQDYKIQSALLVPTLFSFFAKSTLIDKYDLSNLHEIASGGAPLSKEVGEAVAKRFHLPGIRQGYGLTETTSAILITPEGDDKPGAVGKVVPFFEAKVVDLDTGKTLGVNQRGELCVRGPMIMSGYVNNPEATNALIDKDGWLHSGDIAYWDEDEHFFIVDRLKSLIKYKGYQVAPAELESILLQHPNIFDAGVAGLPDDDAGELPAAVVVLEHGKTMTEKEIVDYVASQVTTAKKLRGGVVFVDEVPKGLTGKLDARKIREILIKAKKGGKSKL
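Biochemical qHTS of compounds, final roughly 60 µM downward over six points, against 10 nM purified firefly luciferase using Km concentrations of substrates (10 uM D-luciferin, 10 uM ATP) in Tris acetate pH 7.5 buffer; luminescence output.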
NPC1 promoter act: activators of NPC1 promoter | Huh7 NPC1 promoter luciferase reporter, 24 h | Potency, µM (titrated, usually from 9.22 µM), inactives show at the highest dose activation, most hits filed as activators | actives 2.4% (n = 320,000) | AID 485313; note: % of control where 0% means no effect; nearly all actives have a fitted effect of over 60% in size
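In 1536-well qHTS, Huh7 cells harboring an NPC1 promoter–luciferase construct received compound for 24 h; activation was quantified by luminescence following luciferase reagent addition.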
ELG1 genotox: genotoxicity induction in ELG1-luciferase HEK293T cells | HEK293T ELG1-luciferase reporter, luminescence, 16 h | Potency, µM (top dose mostly 46 µM), inactives show at the top dose activity change, positive = activation, hits mostly activators | actives 1.3% (n = 330,000) | AID 504466; note: % of control where 0% means no effect; nearly all actives have a fitted effect of over 60% in size
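DMSO vehicle served as control against compound-treated ELG1-luciferase HEK293T cells; exposure lasted 16 hr at 37 °C and 5% CO2, followed by ONE-Glo luminescence detection after 30 min.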
SMN2 splice up: SMN2 splice variant enhancement | HEK293 SMN2-luciferase splicing reporter, luminescence, 30-36 h | Potency, µM (doses to about 46.1 µM), without a hit: top-dose activity change, positive = activation, usual class: activators | actives 2.8% (n = 210,000); note: % of control where 0% means no effect; nearly all actives have a fitted effect of over 55% in size
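qHTS luciferase splicing reporter: luminescence rises when SMN2 exon 7 is included in transfected HEK293 cells. Compound exposure lasted 30-36 h at 37C, with 4.5 mM final sodium butyrate as control, followed by a ONE-Glo read.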
ELG1 DNA repair: blocks ELG1-dependent DNA repair in HEK293T cells. actives 2.3% (n = 330,000). HEK293T ELG1-luciferase reporter, luminescence, 16 h; DNA damage induced by 5-fluorouridine. AID 504467. Potency, µM (doses to about 46.1 µM), for inactives: at the highest dose activity change, negative = inhibition, actives largely listed as inhibitors; note: % is set by controls: 0 for no effect and ±100 for the full control effect; nearly all actives have a fitted effect of over 55% in size
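Overnight (16 hr) co-exposure of 2,000 cells/well to 5-fluorouridine and compound at 37 °C preceded detection. Luciferase was quantified via ONE-Glo luminescence; loss of signal denotes inhibition.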
Rab9 prom act: activates the Rab9 promoter; Huh7 Rab9 promoter-luciferase reporter, luminescence, 24 h; Potency, µM (titrated, usually from 9.22 µM), without a hit: at the top dose activation, negative = inhibition, usual class: activators; actives 2.8% (n = 320,000); AID 485297; note: % of control where 0% means no effect; nearly all actives have a fitted effect of over 60% in size
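Luminescence read-out: Huh7 cells stably expressing Rab9-luciferase, treated 24 h with compound at 37 °C, then lysed with luciferase reagent for 10 min at ambient before reading.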
* = called active by the depositor; ? = inconclusive; . = not tested or not shown; [ ] = dose if it differs, or a comment. Calls come from the whole dose curve; as a rule, active = well fitted curve in the direction sought with a large enough effect; inconclusive = small, poorly fitted or top-dose-only effect, or another doubt; inactive = no such curve, though single readings can be large; an effect the other way counts as inactive or inconclusive. Potency is the fitted concentration of half-maximal effect.

SMILES | FLuc modulator | NPC1 promoter act | ELG1 genotox | SMN2 splice up | ELG1 DNA repair | Rab9 prom act
CC(=O)c1ccc(OCc2cc(C(=O)NC3CCCCC3)no2)cc1 | ? | 3.5µM* | -6% | . | -9% | 4µM*
COc1ccc(CCN2CCCC(CN(C)Cc3cc(OC)c(OC)c(OC)c3)C2)cc1 (centres undefined) | 6% | -4% | -4% | . | -16% | -6%
O=C(Nc1ccccc1)c1ccc(CSc2ncccn2)cc1 | 3.4µM* | 1.1µM* | ? | 13µM* | ? | 1µM*
CCNC(=O)c1c(O)c2c([nH]c1=O)CCCC2 | -10% | 2% | 3% | . | 26% | 15%
CSc1nsc(SC)c1C(=O)N1CCN(S(=O)(=O)c2ccc(C)cc2)C1C(C)C (centres undefined) | -2% | 0% | -9% | -11% | 18µM* | 1%
Cc1ccc(NC(=O)Nc2cnc3ccccc3c2)cc1 | ? | 2.2µM* | ? | 13µM* | ? | 1.3µM*
N/C(=N\OC(=O)COc1ccc2ccccc2c1Br)c1ccncc1 | 21µM* | 11% | ? | 1% | ? | 2%
COc1ccc(-c2cc(C(=O)N3CCCCC3)c3ccccc3n2)cc1OC | ? | -4% | -7% | . | ? | -1%
CCOC(=O)c1sc(NC(=O)c2cc(-c3ccc(C)cc3)nc3ccccc23)c(C#N)c1C | 12µM* | -3% | -6% | -78% | ? | -14%
CCn1nc(C)c(/C=N/NC(=O)c2nc3nc(C)cc(C)n3n2)c1C | 1% | -5% | -2% | . | -1% | -7%
Cc1ccc(-c2nc(-c3ccccn3)no2)cc1 | 0.085µM* | -28% | -7% | . | ? | 0.0002µM*
O=[N+]([O-])c1cc(C(F)(F)F)ccc1NCCOc1ccccc1 | 13µM* | ? | ? | ? | ? | ?
CCCCN(CCCC)C(=O)CSc1nnc2n(C)c(=O)c3c4c(sc3n12)CCCC4 | 1% | -4% | -7% | -56% | 10% | -4%
Cc1ccc(-c2nc3ccc(Cl)cn3c2Nc2ccc3c(c2)OCCO3)s1 | ? | . | . | 5µM* | . | .
Cc1ccc(-c2nnn(CC(=O)N(c3ccccc3)C(C(=O)NC3CCCC3)c3ccncc3)n2)o1 (centres undefined) | 4% | -3% | 21% | . | 28% | -1%
CN(C)c1ccc(C=Nc2ccccc2C(N)=O)cc1 | 1.5µM* | 3.2µM* | 10µM* | 13µM* | ? | 0.79µM*
CCOC(=O)N1CCN(C(=O)c2ccc(CS(=O)(=O)c3ccccc3OC)o2)CC1 | -1% | 0% | -2% | -6% | ? | -1%
COc1ccccc1C(=O)NNC1=NS(=O)(=O)c2ccccc21 | ? | 1% | 0% | . | ? | 3%
CCc1ccc2nc(NC(=O)CSCc3c(C)noc3C)sc2c1 | 21µM* | 5% | 8% | ? | ? | 20%
Cc1ccc(NC(=O)c2ccc(Cl)cc2Cl)cc1O | 8.5µM* | ? | ? | . | ? | ?
CCOC(=O)c1c(NC(=O)COC(=O)c2cnc(C)cn2)sc(C(=O)N(C)C)c1C | -1% | 0% | 4% | . | -6% | 0%
Cc1ccnc(NC(=O)CCCNC(=O)c2ccc(Cl)cc2)c1 | 17µM* | ? | ? | . | ? | ?
Nc1nc(CSc2ncccn2)nc(Nc2ccccc2)n1 | 24µM* | 4.5µM* | ? | 14µM* | ? | 4µM*
Cc1ccc(-c2cn(-c3cccc(Cl)c3)c(S(=O)(=O)CC(=O)Nc3cccc(C)c3)n2)cc1 | -13% | . | . | 16µM* | . | .
Clc1ccc(-c2csc(N3CCOCC3)n2)cc1 | 11µM* | ? | ? | 18µM* | ? | 3.2µM*
SMILES | FLuc modulator | NPC1 promoter act | ELG1 genotox | SMN2 splice up | ELG1 DNA repair | Rab9 prom act
Cc1c(/C(O)=C2/C(=O)C(=O)N(Cc3cccnc3)C2c2cccs2)cnn1-c1ccccc1 (centres undefined) | -2%[2.3 µM] | ? | ? | -29% | ? | 3.5µM*
O=C(Nc1ccccc1F)c1ccc(OCc2ccccc2)cc1 | ? | ? | ? | 22µM* | ? | ?
CCCC(=O)Nc1cc2nn(-c3ccc(OC)cc3)nc2cc1C | ? | . | . | 22% | . | .
CC(=O)c1sc(Nc2nc3ccc(F)cc3s2)nc1C | 3.4µM* | 2.8µM* | 3% | 13µM* | ? | 1.8µM*
Cc1ccccc1CNC(=O)c1ccc(Cn2c(SCc3cccc(F)c3)nc3cccnc32)cc1 | -9% | . | . | . | . | .
Cc1cccc(-c2nc(Nc3ccc(N4CCOCC4)cc3)c3ccccc3n2)c1 | ? | 1% | -6% | 1% | 23µM* | -2%
Cc1ccc(-c2nc3nc4ccccc4nc3n2Cc2ccco2)cc1 | 11µM* | 4% | 2.9µM* | 8.9µM* | ? | 12%
CN(CC(=O)Nc1ccccc1Br)C(=O)CNC(=O)c1ccc(Oc2ccccc2)cc1 | 15µM* | 18% | 0% | . | 15% | 2%
CCCCC(=O)NS(=O)(=O)c1ccc(N=NN2CCCCC2)cc1 | -4% | 0% | 0% | -14%[1.84 µM] | ? | 10%
Cc1ccnc(NC(=O)Nc2ccc3c(c2)N(C)C(=O)CS3)c1 | 3µM* | 3.5µM* | ? | 11µM* | ? | 2.8µM*
O=C(NCc1ccc(F)cc1)c1nc(-c2cccs2)no1 | -6% | 0% | 3% | 9% | 5% | -2%
Cc1ccc(NC(=S)NC(=O)/C=C/c2ccco2)c(O)c1 | ? | -3% | 6% | 14% | -2% | 13%
Brc1ccc(NCc2cccc3ccccc23)nc1 | ? | -17% | -4% | -36% | ? | 6%
COc1ccc(NC(=O)c2ccco2)cc1NC(=O)c1cc(Br)ccc1Cl | -15% | . | . | . | . | .
Cc1[nH]cnc1C(=O)N/N=C/c1c(Cl)cccc1Cl | 15µM* | ? | 24% | . | ? | ?
CN(C)/C=C1/C(=O)N(c2ccc([N+](=O)[O-])cc2)N=C1c1ccccc1 | 7.6µM* | ? | ? | 10µM* | ? | ?
Cc1ccc(C(=O)OCc2nnc(-c3ccc(Br)cc3)o2)cc1 | ? | 1% | 1% | -5% | -20% | -1%
COc1ccc(/C(C)=N/N2CCCCC2)c(O)c1 | 9.5µM* | 5% | 7% | . | 10% | 18%
Nc1cc(=O)[nH]c(SCC(=O)Nc2ccccc2-c2ccccc2)n1 | -1% | -6% | 6% | 0% | -8% | 12%
Cc1cc(C(=O)Nc2nc3ccc(S(C)(=O)=O)cc3s2)c(C)o1 | 0.85µM* | ? | 8.2µM* | 5.6µM* | ? | 3.2µM*
COc1ccc(C(C(=O)NC2CCCCC2)N(C(=O)CCCC(=O)Nc2ccccn2)c2ccc3c(c2)OCCO3)cc1 (centres undefined) | -2% | -8% | 1% | 10% | -8% | 0%
COCc1nnc(NC(=O)c2ccccc2Oc2ccccc2)s1 | 0% | 1% | 1% | -5% | 1% | 0%

Screening results: PubChem, National Center for Advancing Translational Sciences (NCATS)
